Reference: PubChem BioAssay AID1159580 (chemical genetic matrix, 2015)
Values joined by “and” are separate entries in the source; they are usually repeats but may differ in a detail not shown here. Identical values can stand only once. Among all 5,500 compounds or so, about 2,000 (36%) were called active. Another 18% or so got no clear call; they are omitted. No stated cut-off is given here; in the data, active means normalized growth mostly below about 0.91 (no sharp cut-off); inconclusive means no clear call, values can overlap the other calls; inactive means mostly above about 0.92. Some of the results follow.

Experiment: chemical genetic growth profiling, strain panel (AID 1159580);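 further: tested at 20 µM; growth read once vehicle control cultures reached saturation at 30 °C; 1 = growth at the plate median or of vehicle wells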
Conditions: S. cerevisiae deletion strains, growth OD

Measured: normalized growth

CC(=O)NS(=O)(=O)c1ccc(N)cc1
inactive: locus YAL021C, strain ccr4, stronger effect = lower value 1 | locus YAL026C, strain drs2, stronger effect = lower value 1.01 | locus YAL030W, strain snc1, stronger effect = lower value 1.01 | locus YBL061C, strain skt5, stronger effect = lower value 0.999 | locus YBR009C, strain hhf1, stronger effect = lower value 1.01 | locus YBR021W, strain FUR4, stronger effect = lower value 0.987 | locus YBR023C, strain chs3, stronger effect = lower value 1.01 | locus YBR171W, strain sec66, stronger effect = lower value 1.02 | locus YBR229C, strain ROT2, stronger effect = lower value 0.986 | locus YBR231C, strain swc5, stronger effect = lower value 1.03 | locus YBR279W, strain paf1, stronger effect = lower value 1.01 | locus YCL011C, strain gbp2, stronger effect = lower value 1.02 | locus YCL016C, strain dcc1, stronger effect = lower value 1.01 | locus YCL029C, strain bik1, stronger effect = lower value 0.973 | locus YCL061C, strain MRC1, stronger effect = lower value 1.02 | locus YCL069W, strain vba3, stronger effect = lower value 1 | locus YCR088W, strain abp1, stronger effect = lower value 1.01 | locus YDL005C, strain med2, stronger effect = lower value 1.01 | locus YDL035C, strain GPR1, stronger effect = lower value 1 | locus YDL040C, strain nat1, stronger effect = lower value 0.995 | locus YDL074C, strain BRE1, stronger effect = lower value 1.02 | locus YDL101C, strain DUN1, stronger effect = lower value 0.987 | locus YDL134C, strain PPH21, stronger effect = lower value 0.99 | locus YDL185W, strain tfp1, stronger effect = lower value 0.98 | locus YDL192W, strain arf1, stronger effect = lower value 0.971 | locus YDR001C, strain nth1, stronger effect = lower value 1.01 | locus YDR069C, strain doa4, stronger effect = lower value 1.03 | locus YDR101C, strain arx1, stronger effect = lower value 0.971 | locus YDR137W, strain rgp1, stronger effect = lower value 0.997 | locus YDR150W, strain NUM1, stronger effect = lower value 0.994 | locus YDR159W, strain sac3, stronger effect = lower value 1.03 | locus YDR162C, strain NBP2, stronger effect = lower value 0.999 | locus YDR195W, strain ref2 0.998 | locus YDR297W, strain sur2, stronger effect = lower value 1 | locus YDR318W, strain mcm21, stronger effect = lower value 0.987 | locus YDR334W, strain swr1, stronger effect = lower value 0.999 | locus YDR335W, strain msn5, stronger effect = lower value 0.993 | locus YDR388W, stronger effect = lower value 0.977 | locus YDR392W, strain spt3, stronger effect = lower value 1.01 | locus YDR502C, strain sam2, stronger effect = lower value 0.99 | locus YEL003W, strain gim4, stronger effect = lower value 1.01 | locus YEL037C, strain rad23, stronger effect = lower value 1.01 | locus YEL061C, strain CIN8 (second series), stronger effect = lower value 1.02 | locus YEL061C, strain CIN8, stronger effect = lower value 0.993 | locus YER015W, strain faa2, stronger effect = lower value 1.01 | locus YER016W, strain bim1, stronger effect = lower value 1.02 | locus YER110C, stronger effect = lower value 0.975 | locus YER111C, strain swi4, stronger effect = lower value 1 | locus YER155C, strain BEM2 (second series), stronger effect = lower value 1.05 | locus YER155C, strain BEM2, stronger effect = lower value 0.986 | locus YER167W, strain BCK2, stronger effect = lower value 0.989 | locus YFR010W, strain ubp6, stronger effect = lower value 1.02 | locus YGL078C, strain dbp3, stronger effect = lower value 0.974 | locus YGL086W, strain mad1, stronger effect = lower value 1 | locus YGL167C, strain pmr1, stronger effect = lower value 0.999 | locus YGL173C, strain kem1, stronger effect = lower value 1.01 | locus YGL227W, strain vid30, stronger effect = lower value 1.01 | locus YGL240W, strain doc1, stronger effect = lower value 0.999 | locus YGL248W, strain PDE1, stronger effect = lower value 0.994 | locus YGL253W, strain hxk2, stronger effect = lower value 1.02 | locus YGR078C, strain PAC10, stronger effect = lower value 0.998 | locus YGR135W, strain pre9, stronger effect = lower value 0.976 | locus YGR252W, strain gcn5, stronger effect = lower value 1.05 | locus YHR013C, strain ard1, stronger effect = lower value 1.01 | locus YHR027C, strain rpn1, stronger effect = lower value 1.02 | locus YHR030C, strain SLT2, stronger effect = lower value 0.992 and 0.987 | locus YHR079C, strain IRE1 (second series), stronger effect = lower value 0.978 | locus YHR079C, strain IRE1, stronger effect = lower value 0.982 | locus YHR094C, strain hxt1, stronger effect = lower value 0.993 | locus YHR129C, strain ARP1, stronger effect = lower value 0.997 | locus YHR142W, strain chs7, stronger effect = lower value 1.01 | locus YHR200W, strain rpn10, stronger effect = lower value 0.984 | locus YIL066C, strain RNR3, stronger effect = lower value 0.993 | locus YIL073C, strain SPO22, stronger effect = lower value 0.934 | locus YIL125W, strain kgd1, stronger effect = lower value 0.986 | locus YIR030C, strain dcg1, stronger effect = lower value 0.981 | locus YJL092W, strain hpr5, stronger effect = lower value 1.02 | locus YJL095W, strain BCK1 (second series), stronger effect = lower value 1.01 | locus YJL095W, strain BCK1, stronger effect = lower value 1 and 0.978 | locus YJL115W, strain asf1, stronger effect = lower value 1.04 | locus YJL129C, strain trk1, stronger effect = lower value 1.01 | locus YJL134W, strain LCB3, stronger effect = lower value 0.992 | locus YJL154C, strain vps35, stronger effect = lower value 1.01 | locus YJL164C, strain tpk1, stronger effect = lower value 1 | locus YJL166W, strain qcr8, stronger effect = lower value 1 | locus YJL168C, strain set2, stronger effect = lower value 0.986 | locus YJL187C, strain SWE1 (second series), stronger effect = lower value 0.983 | locus YJL187C, strain SWE1, stronger effect = lower value 1.01 | locus YJR043C, strain POL32, stronger effect = lower value 0.997
